Sa growth inh – S. aureus growth inhibition; relative growth, % (no concentration beside the values); actives 0.53% (n = 170,000); S. aureus RN4220 growth, OD600, 20 h, 42 °C; stronger effect = lower value; AID 720641;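 active = relative growth at most 50% at the other temperature and 20+ points below 30 °C, or under 10% at both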
Sa helicase inh – S. aureus DNA helicase inhibition; purified S. aureus helicase, fluorescence unwinding assay; inhibition, % (test concentration not listed); actives 0.05% (n = 120,000); AID 485395; in the data active = inhibition above about 25%, passing the limit was not always enough
Of the large screens only hits and unclear results are named; the others gave an inactive call; ! = repeats disagree. The sample as a whole holds a higher share of hits than the screen did.

CC(=O)Nc1nonc1NC(C)=O	none
Cc1ccc2c(nc3s/c(=C\c4ccc(-c5ccccc5F)o4)c(=O)n32)c1C	none
CCOc1ccc(NC23SCC(=O)C2CCc2ccccc23)cc1 (stereo not given)	Sa growth inh 2.0 (no result: Sa helicase inh)
CC(C)Cc1nn(-c2ccccc2)cc1/C=C1\CCC(C2CCCC2)C1=O (stereo not given)	none
NC1CCN(c2c(F)cc3c(=O)c(C(=O)O)cn(C4CC4)c3c2Cl)C1 (stereo not given)	Sa growth inh -0.9 (no result: Sa helicase inh)
O=C(/C=N/O)Nc1ccc2c(c1)OCCO2	none
c1ccc(-c2cnc3nonc3n2)cc1	Sa growth inh 0.8
COC(=O)C1=C(C)NC(=O)C1(NS(=O)(=O)c1ccc(C)cc1)C(F)(F)F (stereo not given)	none
CN(C)CCc1cc2c(c3c1ccc1ccccc13)OCO2	Sa helicase inh 45.0
Cc1ccc(S(=O)(=O)N2Cc3ccccc3CC2C(=O)NC2CCCCC2)cc1 (stereo not given)	none
O=S(=O)(Nc1cc(Sc2ncn[nH]2)c(O)c2ccccc12)c1cccs1	none
Cc1ccc2c(=O)cc(CSCC(=O)Nc3nnc(C)s3)[nH]c2c1	none (no result: Sa helicase inh)
CCOc1ccc(N(CC(=O)NCc2ccc(Cl)cc2)S(=O)(=O)c2c(C)noc2C)cc1	none (no result: Sa helicase inh)
Cc1cc(Nc2cc(F)ccc2C)nc(-n2nc(C)cc2C)n1	Sa growth inh 3.1 (no result: Sa helicase inh)
COc1cccc(OCc2nnc(SCc3ccccc3)n2C)c1	Sa growth inh 3.8
Fc1ccc(Nc2nc3nonc3nc2Nc2ccccc2F)cc1	Sa growth inh -0.6
Fc1ccc(Nc2nc3nonc3nc2Nc2cccc(C(F)(F)F)c2)cc1	Sa growth inh -1.0 (no result: Sa helicase inh)
COC(=O)c1c(C)[nH]c(C(=O)CN(C)Cc2cccc(OC)c2)c1C	none
COc1cc2nc(Nc3ccc(C)c(C)c3)nc(N)c2cc1OC	none (no result: Sa helicase inh)
CCCCN(CC)CCCNC(=O)Cn1ncc2c3ccccc3n(C)c2c1=O	none (no result: Sa helicase inh)
Cc1[nH]c2ccccc2c1C(c1ccncc1)N1CCN(C)CC1 (stereo not given)	none (no result: Sa growth inh)
N#CCCn1cc(/C=N/NC(N)=S)c(-c2ccccc2)n1	none
COc1ccc(C)cc1NC(=O)CCS(=O)(=O)c1ccc2c(c1)CC(=O)N2C	none (no result: Sa helicase inh)
COC(=O)c1ccc(-n2c(C)ccc2C)cc1	none
CC(C)S(=O)(=O)c1oc(-c2ccc(F)cc2)nc1S(=O)(=O)c1ccccc1	Sa growth inh 1.3 (no result: Sa helicase inh)
CCCN(CCC)C(=O)c1c[nH]c2ccc(S(=O)(=O)Nc3cc(C)cc(C)c3)cc2c1=O	none (no result: Sa helicase inh)
CCOC(=O)c1sc(SC#N)c(C(=O)OCC)c1C	none
O=c1c2ccccc2c2nc3c(=O)c4ccccc4c3nc12	none
O=C(NC1CCCCC1)N1CCN(c2ccccn2)CC1	none
CS(=O)c1sc(C(=O)OCc2ccccc2)c2c1C(=O)CC(C)(C)C2 (stereo not given)	Sa growth inh -0.7 (no result: Sa helicase inh)
CCCN(Cc1cccs1)C(=O)Nc1ccc(OCC)cc1	none (no result: Sa helicase inh)
CCn1cc(C(=O)O)c(=O)c2cc(F)c(N3CCNCC3)nc21	none (no result: Sa helicase inh)
CN(Cc1ccccc1)S(=O)(=O)c1ccc(C(=O)Nc2nnc(-c3ccco3)o2)cc1	none
COc1cccc(-c2nnc(NC(=O)c3ccc(S(=O)(=O)N(C)C)cc3)o2)c1	none
O/N=C/c1c(-c2ccccc2Cl)[nH]c2ccccc12	none (no result: Sa helicase inh)
Cc1nc2ccc(S(=O)(=O)NCC(=O)NCc3ccccn3)cc2s1	none (no result: Sa helicase inh)
CCCc1nc2c3ccccc3nc(=S)n2[nH]1	Sa growth inh 1.7
Cc1[nH]c2ccccc2c1C(c1cccs1)N1CCN(c2ccccc2)CC1 (stereo not given)	Sa growth inh 0.0
O=C(Nc1ccccc1)Nc1cccc2ccccc12	none
CCOc1ccc(S(=O)(=O)/N=C2/C=C(Sc3ncn[nH]3)C(=O)c3ccccc32)cc1	none
Cc1cn2c(=O)c(C(=O)NC3=NCCS3)cnc2s1	none
O=C(O)CCCc1nc2ccccc2s1	none
Cc1cccc(Nc2nc3nonc3nc2Cl)c1	Sa growth inh -0.4
CCOC(=O)c1sc(SC#N)c(-c2ccccc2)c1N	Sa growth inh 1.1
O=C(Nc1nnc(C2=COCCO2)o1)c1ccc(Cl)cc1	Sa growth inh 3.7
CNC(=O)NC(=O)C(Sc1nnc(-c2ccco2)n1Cc1ccccc1)c1ccccc1 (stereo not given)	none
Cc1cc(=O)[nH]c(SCC(=O)Nc2ccc(N3CCCC3)cc2)c1C#N	none
Cc1cc2oc(=O)cc(C)c2c2occ(-c3ccc(Cl)cc3)c12	none (no result: Sa helicase inh)
COc1ccc(C(NC(=O)Cc2cc3ccccc3[nH]2)C(=O)Nc2ccc3c(c2)OCCO3)cc1 (stereo not given)	none
COc1ccc(-c2cc3nc(C)c(CCC(=O)NCc4ccccc4Cl)c(C)n3n2)c(OC)c1	none (no result: Sa helicase inh)
CC1(C)S[C@@H]2C(N3C(=O)[C@@H](c4ccccc4)NC3(C)C)C(=O)N2[C@H]1C(=O)O (stereo not given in full)	Sa growth inh -0.3 (no result: Sa helicase inh)
CCOCCC(=O)Nc1cc(C)cc(C)c1	none
O=C1N=c2ccccc2=C1c1c(O)[nH]c2ccc(Cl)cc12	Sa growth inh 49
COc1ccc(CN2C(=O)N(c3ccc(C)cc3)C(=O)C2CC(=O)Nc2ccccc2)cc1OC (stereo not given)	none (no result: Sa helicase inh)
CCOC(=O)c1cn2c3c(c(F)c(F)cc3c1=O)OCC2C (stereo not given)	none
Cc1[nH]c2ccccc2c1C(Nc1ccccn1)c1cccs1 (stereo not given)	none (no result: Sa growth inh)
CC(C)N(Cc1ccccc1)S(=O)(=O)c1ccc(C(=O)Nc2nnc(-c3cccs3)o2)cc1	Sa growth inh 7.3
CSc1nc2cc(Cl)c(Cl)cc2[nH]1	none (no result: Sa helicase inh)
C1CCC(NC2=NCCC2)CC1	none
COc1ccc2c(c1)c(NC(C)=O)c(C(=O)O)n2C	none
COc1cc(OC)cc(-c2nnc(NC(=O)c3ccc(S(=O)(=O)N(C)c4ccccc4)cc3)o2)c1	Sa growth inh -0.1
CC(C)N(Cc1ccccc1)C(=O)c1cccs1	none (no result: Sa helicase inh)
COC(=O)c1ccc(COc2ccccc2C(N)=O)cc1	none
CCn1c(O)c(C2=c3cc(Cl)ccc3=NC2=O)c2ccccc21	none
COc1cccc(NC(=O)Cn2sc3ccccc3c2=O)c1	Sa growth inh -0.2
CC(=O)NC(c1ccccc1)(c1ccccc1)C(F)(F)F	none
CCN(Cc1ccccc1)S(=O)(=O)c1ccc(C(=O)Nc2nnc(COC)o2)cc1	Sa growth inh 5.7
Oc1ccccc1-c1cc(C(F)(F)C(F)F)no1	Sa growth inh 1.5
CCOc1ccc(CNC(=O)c2ccc(CS(=O)Cc3ccc(Cl)cc3)o2)cc1 (stereo not given)	none (no result: Sa helicase inh)
O=C(CC1SC(N2N=C(c3ccccc3)CC2c2ccccc2)=NC1=O)Nc1ccccc1 (stereo not given)	none
CCSc1nc2ccccc2s1	none
CCOc1ccc(NC(=O)C2NC(=O)CC2c2ccccc2)cc1 (stereo not given)	none
CS(=O)(=O)c1ncc(Cl)c(C(=O)N2CCN(c3cccc(Cl)c3)CC2)n1	none (no result: Sa helicase inh)
CCOC(=O)C1=C(N)CC(c2ccccc2)NC1c1ccccc1 (stereo not given)	none
Cc1cc(C)cc(NC(=S)NC2CCCCC2)c1	none (no result: Sa helicase inh)
Cc1ccc(/C(C#N)=C\c2ccco2)cc1	Sa growth inh 42
N#C/C(=C/c1ccco1)c1ccc(Br)cc1	Sa growth inh 22
O=C(CCc1nc(-c2ccccc2)no1)Nc1ccccc1	none
Cc1n[nH]c(C)c1CCC(=O)O	none
CCN(CC)C(=O)c1cc(-c2ccccc2O)on1	none

High-throughput results (PubChem)
